Rows were chosen to be rich in hits. Some 2.9% of all compounds tested hit in one or more screens of this group.
PLCb3 inh: inhibitors of human phospholipase C beta3; Purified PLC-beta3, fluorogenic substrate, fluorescence; 370,000 tested, 0.18% active; AID 720704; Q01970; inhibition, % at 12.2 µM; in the data active = inhibition above about 11%;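 also: 0% = median of compound wells on plate and 100% = full blocker control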
ADAM17 inh: ADAM17 inhibition, QFRET primary screen. 370,000 tested, 0.83% active. recombinant ADAM17, EDANS/DABCYL FRET peptide cleavage. inhibition, % at 6.95 µM;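 active = inhibition above the mean of compounds lying between control limits plus 3 SD, set per campaign, cut at about 8.5% in these data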;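 also: 0% = DMSO-only wells as the low control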
KLK7 zymogen act: proKLK7 (human) activation, primary screen | purified proKLK7, EDANS-DABCYL substrate fluorescence; 100% is mature enzyme control, 0% vehicle | activation, % at 7 µM | 370,000 tested, 0.9% active;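 active = activation above the mean of all tested compounds plus 3 SD, computed per campaign excluding outliers beyond control limits, cut at about 13% in these data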
PLC-gamma1 inh: blocks human PLC-gamma1 enzyme activity; 370,000 tested, 0.84% active; inhibition, % at 12.2 µM; P19174; purified PLC-gamma1, fluorogenic substrate, fluorescence; in the data active = inhibition above about 9.5%
ADAM10 inh: inhibitors of human ADAM10. O14672. recombinant ADAM10, EDANS/DABCYL FRET peptide cleavage, 3 h. inhibition, % at 7 µM. 370,000 tested, 0.62% active. AID 720582;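 active = inhibition above a per-campaign cutoff equal to the mean of compounds falling between control-based bounds plus 3 SD, cut at about 20% in these data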;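 also: 0% = DMSO wells while the 100% control is not disclosed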
Target sequence (O14672 214-748 limits assumed): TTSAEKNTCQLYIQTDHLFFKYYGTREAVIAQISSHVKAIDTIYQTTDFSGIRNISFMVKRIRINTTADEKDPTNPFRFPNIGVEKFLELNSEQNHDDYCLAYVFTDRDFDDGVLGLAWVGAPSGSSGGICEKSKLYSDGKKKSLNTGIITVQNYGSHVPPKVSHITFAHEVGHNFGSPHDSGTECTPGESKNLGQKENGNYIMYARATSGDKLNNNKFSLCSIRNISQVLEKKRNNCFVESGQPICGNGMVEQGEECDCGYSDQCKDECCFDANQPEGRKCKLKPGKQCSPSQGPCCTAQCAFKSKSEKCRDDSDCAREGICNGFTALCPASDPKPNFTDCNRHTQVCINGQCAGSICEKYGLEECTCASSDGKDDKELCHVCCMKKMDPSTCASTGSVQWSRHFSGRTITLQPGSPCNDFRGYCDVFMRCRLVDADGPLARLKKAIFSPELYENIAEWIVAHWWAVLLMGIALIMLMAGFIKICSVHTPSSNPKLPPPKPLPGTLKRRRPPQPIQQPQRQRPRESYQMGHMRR
ADAM10 confirm: confirmation of inhibitors of human ADAM10 | shares compounds with ADAM10 inh | ADAM10 QFRET peptide cleavage, EDANS fluorescence | inhibition, % at 6.95 µM | 2,100 tested, 1% active;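 active = inhibition above about 20% chosen separately for each screening run, limit read from the data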;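 also: 0% = DMSO wells and 100% = marimastat wells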
ADAM17 ctr: inhibits human ADAM17 in ADAM10 exosite counter-screen | shares compounds with ADAM10 inh | AID 743214 | 2,100 tested, 0.5% active | ADAM17 QFRET peptide cleavage, EDANS fluorescence | inhibition, % at 6.95 µM;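 active = mean triplicate inhibition above the solvent-only control wells' mean plus 3 SD, cut at about 12% in these data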;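 also: 0% = DMSO wells and 100% = marimastat wells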
ADAM10 counter: counter-screen for ADAM17 exosite inhibitors: inhibitors of human ADAM10 | shares compounds with ADAM17 inh | recombinant ADAM10, EDANS/DABCYL FRET peptide cleavage, 3 h | inhibition, % at 6.95 µM | 2,900 tested, 47% active | AID 743256;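 active = mean inhibition over the triplicate runs exceeds the activity threshold set in the earlier primary screen, cut at about 20% in these data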;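 also: 0% = DMSO wells and 100% = marimastat wells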
ADAM17 confirm: confirmation of inhibitors of human ADAM17; inhibition, % at 6.95 µM; recombinant ADAM17, EDANS/DABCYL QFRET peptide cleavage; 2,900 tested, 65% active; shares compounds with ADAM17 inh;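 active = mean inhibition across replicates above the hit cutoff set in the primary screen, cut at about 8.5% in these data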;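 also: 0% = DMSO wells and 100% = marimastat wells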
Numbers without * were called inactive; . = no result given.

SMILES | PLCb3 inh | ADAM17 inh | KLK7 zymogen act | PLC-gamma1 inh | ADAM10 inh | ADAM10 confirm | ADAM17 ctr | ADAM10 counter | ADAM17 confirm
COc1ccc(Cl)cc1-c1n[nH]c(=S)n1C1CCCCC1 | 4 | 8.7* | -1 | 6 | 29* | 0 | 0 | 34* | 21*
O=C(O)c1nn(CCOc2cccc(Br)c2)c(=O)c2ccccc12 | -7 | 11* | 1 | 3 | 21* | 1 | 0 | 9 | 6
CCc1ccc(CN(C)C(=O)c2cc(COc3cc(C)c(Cl)c(C)c3)on2)nc1 | 1 | 5 | 1 | 2 | 19 | . | . | . | .
COC(=O)c1cc2cc(NS(=O)(=O)c3ccc(C)cc3)ccc2s1 | -50 | 15* | 1 | -39 | 28* | 9 | 3 | 17 | 10*
CCCCCCCC/C=C\CCCCCCCC(=O)NCCc1ccc(O)c(O)c1 | 4 | 13* | 0 | 5 | 28* | 5 | 3 | 26* | 17*
CC(C)C1C(=O)N(Cc2cn(CC3CCCCC3)nn2)CCS(=O)(=O)N1Cc1ccc(-c2ccccc2)cc1 (stereo not given) | 5 | 11* | 0 | 4 | 22* | 14 | 3 | 38* | 15*
CC(C)C[C@H]1COc2cccc(F)c2S(=O)(=O)N1Cc1cn(CC2CCCCC2)nn1 | -4 | -2 | 1 | 3 | -14 | . | . | . | .
CC(C)C[C@H](NC(=O)c1[nH]cnc1C(=O)N[C@@H](C)C(=O)OCc1ccccc1)C(=O)OC(C)(C)C | 5 | 14* | 1 | 2 | 29* | 4 | 2 | 39* | 21*
C[C@H](NC(=O)c1nc[nH]c1C(=O)N[C@@H](Cc1ccccc1)C(=O)OC(C)(C)C)c1ccccc1 | 3 | 18* | 0 | 4 | 37* | 10 | 3 | 55* | 28*
Cn1c(=O)c2cc(S(=O)(=O)N3CCN(Cc4ccccc4)CC3)ccc2n(C)c1=O | 1 | -2 | 0 | 1 | -4 | . | . | . | .
Cc1ccc(S(=O)(=O)Nc2ccc3c(c2)C(=O)N([C@@H](C)CO)C[C@@H](C)[C@@H](CN(C)S(=O)(=O)c2ccccc2)OCCCC[C@H](C)O3)cc1 | 4 | 8 | 0 | 3 | 23* | 7 | 2 | . | .
COC(=O)c1cc(NC(=O)CN(c2cccc(OC)c2)S(=O)(=O)c2ccccc2)ccc1Cl | 1 | 12* | 0 | 3 | 24* | 6 | 4 | 34* | 17*
Clc1ccc(-c2[nH]ncc2N=Nc2ccccc2)cc1 | 1 | 10* | 0 | 3 | 22* | 9 | 3 | 15 | 10*
Cc1ccccc1-n1c(SCC(=O)N/N=C/c2c(C)nn(-c3ccccc3)c2C)nc2ccccc2c1=O | 2 | 11* | 0 | 4 | 21* | 7 | 2 | 33* | 16*
Cc1ccc(O)c(N=Cc2cc(Cc3ccccc3)cc([N+](=O)[O-])c2O)c1 | -5 | 19* | 0 | 7 | 38* | 0 | 2 | 22* | 8
O=C(COC(=O)c1cccs1)Nc1cccc(S(=O)(=O)N2CCOCC2)c1 | 2 | 0 | 0 | 0 | -2 | . | . | . | .
Cc1ccc(N(CC(O)CON=C2c3ccccc3-c3ccccc32)S(C)(=O)=O)cc1 (stereo not given) | -10 | 12* | 0 | -6 | 22* | 7 | 2 | 22* | 14*
COc1ccccc1NS(=O)(=O)c1cc(NC(=O)c2cc(F)c(F)c(F)c2F)ccc1N1CCOCC1 | -6 | 8.8* | -1 | -6 | 22* | 11 | 3 | 43* | 28*
OC(c1cc(F)cc(Cl)c1)c1ncc(-c2ccc(Cl)cc2)[nH]1 (stereo not given) | 4 | 17* | 0 | 5 | 29* | 5 | 0 | 21* | 11*
Cc1cccc(C)c1OCC(=O)N(Cc1ccc(Cl)cc1)C1CCS(=O)(=O)C1 (stereo not given) | -4 | 9.2* | 0 | 3 | 20* | -2 | 0 | -3 | 2
O=C(Cc1ccc(Br)cc1)Nc1cccc(S(=O)(=O)N2CCCCC2)c1 | 9 | 12* | 1 | 3 | 23* | 3 | 2 | 7 | 6
Cc1ccc(C(=O)N(C)[C@H]2C[C@H]3c4[nH]c5c(-c6ccc7c(c6)OCO7)cccc5c4CCN3C[C@H]2[C@H](C)O)cc1 | -2 | 1 | 0 | -5 | 5 | . | . | . | .
CCCCN(C=O)c1c(CC)nc2ccc(C(=O)NCCc3ccccn3)cn12 | -18 | -9 | 2 | -15 | -25 | . | . | . | .
CC(=O)Nc1ccc(N(CC(O)Cn2c3ccccc3c3ccccc32)S(=O)(=O)c2ccc(C)cc2)cc1 (stereo not given) | -1 | 10* | -1 | -1 | 29* | 10 | 4 | 41* | 23*
C/C(C=NNC(=O)CSc1nc2ccccc2n1Cc1ccccc1Cl)=C\c1ccccc1 | 0 | 5 | 0 | 3 | 4 | . | . | . | .
CC1CCCN(CCCNC(=O)c2cc3c(Cl)nc4ccccc4c3s2)C1 (stereo not given) | 1 | -3 | 0 | 3 | 4 | . | . | . | .
COc1ccc(Cn2ccc3ccc(-c4ccc5ccn(C(=O)c6cccc(OC)c6)c5c4)cc32)cc1 | -55 | -4 | -20 | -34 | -31 | . | . | . | .
COC(=O)C1CN(Cc2ccccc2)CCS(=O)(=O)N1Cc1cn(Cc2cccc(Cl)c2)nn1 (stereo not given) | 1 | 0 | 0 | 2 | 1 | . | . | . | .
O=C(Nc1cccc(S(=O)(=O)Nc2ccc(Cl)cc2)c1)c1cc2c(s1)CCCC2 | 5 | 15* | 0 | 9 | 27* | 14 | 4 | 45* | 27*
Cc1ccc(-n2c(SCC(=O)Nc3cccc(S(N)(=O)=O)c3)nc3ccccc32)cc1 | 1 | 12* | 0 | -20 | 20* | 11 | 4 | 26* | 14*

Assay outcomes (PubChem BioAssay)
